Among the data in PubChem BioAssay (NCATS) are Potency and outcome values, retold here.

Assay [1] is described as follows: qHTS for differential inhibitors of proliferation of Plasmodium falciparum line W2 (AID 1883).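 Further: potency means the concentration at half of the fitted maximal effect; parasites grown with compound for 72 h before lysis and staining.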 Conditions: Potency: Plasmodium falciparum W2 proliferation inhibition.
Assay [2] is described as follows: qHTS for differential inhibitors of proliferation of Plasmodium falciparum line HB3 (AID 1886).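 Further: parasites grown with compound for 72 h before SYBR Green readout.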 Further: potency means the concentration at half of the fitted maximal effect. The settings on record: Potency: Plasmodium falciparum HB3 proliferation inhibition.
Assay [3] deals with Ferritin light chain (Equus caballus) (UniProt P02791). The assay is described as follows: qHTS Validation Assay for Identification of Novel General Anesthetics (AID 2323). Further: series mostly up to about 77 µM. The method, boiled down: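 Horse-spleen apoferritin (10 uM) in PBS with 50% saturated 1-aminoanthracene; compounds pin-transferred, 10 min at room temperature. Fluorescence read at 380/535 nm, normalized to free 1-AMA and 1-AMA/apoferritin values; four-parameter Hill fit.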

Assay [4] has as its target ATP-dependent DNA helicase Q1 (Homo sapiens) (UniProt P46063). The assay is described as follows: qHTS Validation Assay for Inhibitors of RecQ-Like Dna Helicase 1 (RECQ1) (AID 2353). The method, boiled down: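 RECQ1T1 50 nM; forked duplex (20 bp + 30-nt ss tails) 200 nM, ATP 2 mM final; pH 8.0, 2 mM MgCl2, 2.5 ug/ml poly(dI-dC); 15 min compound preincubation; discontinuous kinetic read over 2 h at RT.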

Assay [5] is described as follows: Cytometric Cell-Based qHTS for Inhibitors of the mTORC1 Signaling Pathway in MEF (Tsc2-/-, p53-/-) Cells (AID 2660).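 Further: Tsc2 and p53 null MEFs carrying empty vector with compound for 24 h; percent of cells above a phospho-rpS6 to PI ratio cutoff in each well; series mostly up to about 38 µM.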 The method in brief:
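Cells are plated, treated with compound for 24 hrs at 37 degree Celsius, then fixed, blocked and immunostained for phospho-rpS6 Ser235/236. Propidium iodide counterstain follows. Per-well % positive cells is derived from the PI-normalized phospho-S6 signal.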

Assay [6] can be described thus: High Content Imaging Cell-Based qHTS for Inhibitors of the mTORC1 Signaling Pathway in MEF (Tsc2-/-, p53-/-) Cells (AID 2666).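 Further: percent of cells scored positive for phospho-rpS6 Ser235/236 immunostaining by imaging.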 The method in brief:
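MEF Tsc2-/- p53-/- (empty vector), DMEM/10% FBS; cpd 24 h 37 °C; PFA fix, Alexa-488 p-rpS6 S235/236 Ab, Hoechst; imaged; rapamycin-defined inhibition; % positive cells/well.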

Assay [7] can be described thus: Validation screen for small molecules that induce DNA re-replication in MCF 10A normal breast cells (AID 463097). Further: nearly all actives have a fitted effect of over 60% in size. Further: potency means the concentration at half of the fitted maximal effect. The method in brief: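 MCF 10A cells exposed to compound 48 hr at 37 C, 5% CO2, then Hoechst-stained 40 min. Laser-scanning imaging of nuclear DNA content (405 nm ex, 500-530 nm em); re-replication scored as rise in nuclei with elevated fluorescence intensity.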

Assay [8] deals with Ubiquitin carboxyl-terminal hydrolase 2 (Homo sapiens) (UniProt O75604). Briefly: qHTS Validation Assay for Inhibitors of Ubiquitin-specific Protease USP2a Using CHOP2 as the Reporter (AID 463106). The method, boiled down:
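Fluorescence read-out at Ex 485nm/Em 531nm after 60min RT, following addition of 25nM Ub-CHOP2 plus 25nM reporter substrate to USP2 core (10nM) pretreated 30min with compound. Data normalized to NEM full inhibition; concentration-response curves fitted.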

Assay [9] deals with DNA polymerase III PolC-type (Bacillus subtilis (strain 168)) (UniProt P13267). The assay is described as follows: qHTS Validation Assay for the Inhibitors of DNA Replication in Gram-Positive Bacteria (AID 485295).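 Further: PicoGreen fluorescence of double-stranded DNA made on primed circular M13 template; series mostly up to about 57 µM.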 The method, boiled down: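 Reconstituted B. subtilis Pol III holoenzyme (PolC, beta clamp, SSB, primase) preincubated with compound, then M13Gori single-stranded circular template with dNTPs/NTPs added; room temperature reaction. Stopped with EDTA/PicoGreen; dsDNA fluorescence read, EDTA as full-inhibition control.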

Assay [10] deals with Tumor susceptibility gene 101 protein (Homo sapiens) (UniProt Q99816). The assay is described as follows: qHTS Validation Assay for Iinhibitors of HIV-1 Budding by Blocking the Interaction of PTAP/TSG101 (AID 485342; calls by dose curve). The method in brief:
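Tsg101 binding domain (10 uM) with FITC-labeled PTAP peptide (50 nM) in HEPES pH 7.5 buffer, 20 min at r.t. with compounds. Binding measured by fluorescence polarization.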

Assay [11] in a line: qHTS Validation Assay to Find Inhibitors of Chronic Active B-Cell Receptor Signaling (AID 485345; active means well fitted curve in the direction sought with a large enough effect in the main read-out, with a control signal flat, not every such curve was filed as active). The method, boiled down: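 TMD8 ABC-DLBCL cells stably carrying doxycycline-inducible IkappaBalpha–green luciferase fusion plus unfused red luciferase; compounds 46 uM to 3 nM, 4 h at 37C with doxycycline. Corrected green/red luminescence ratio normalized to 10 uM MG-132 and basal cell wells; curves fitted.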

Assay [12] addresses Beta-2 adrenergic receptor (Homo sapiens) (UniProt P07550). The assay is described as follows: qHTS validation assay of beta-arrestin-biased ligands of beta2-adrenergic receptor (AID 485366). The method, boiled down:
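Compound series up to 46 microM applied to beta2-AR/beta-arrestin Tango cells, 18 hr, 37 degrees C, 5% CO2. Read-out: tTA-driven luciferase luminescence, converted to %Activity; concentration-response curves assigned curve classes.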

Assay [13] can be described thus: qHTS for differential inhibitors of proliferation of Plasmodium falciparum line Dd2 (AID 1882).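 Further: series mostly up to about 29 µM; compound exposure of 72 h on infected erythrocytes; nearly all actives have a fitted effect of over 65% in size.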 The settings on record: Potency: Plasmodium falciparum Dd2 proliferation inhibition. The method, boiled down:
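RBC culture, 0.3% parasitemia / 2.5% Hct final; cpd added by pin tool in DMSO; 72 h, 37 C, 5% CO2; lysis buffer + SYBR Green I, o/n RT dark; FI 485/535; norm. to artemisinin 0.29 uM and DMSO.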

Assay [14] can be described thus: qHTS Assay for Modulators of Human Peripheral Myelin Protein 22 (PMP22) Expression/Activity (AID 1967; active means well fitted curve in the direction sought with a large enough effect in the signal ratio; the % refers to the signal ratio). The method in brief:
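Mouse MSC80 Schwann cells carrying Pmp22 promoter–green click beetle luciferase plus EF-alpha–red luciferase control, dosed 24 h at 37 °C. Dual-filter luminescence, overlap-corrected; %Activity from green/red ratio normalised to untreated cells, concentration-response curves fitted.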

Assay [15] in a line: High Content Imaging Cell-Based qHTS for Inhibitors of the mTORC1 Signaling Pathway in MEF Cells (AID 2667).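 Further: Tsc2-/- p53-/- MEFs stably re-expressing wild-type Tsc2 exposed 24 h; series mostly up to about 38 µM.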 The method in brief:
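Read-out is the share of phospho-rpS6-positive cells per well, from Hoechst-normalized Alexa-488 Ser235/236 staining imaged on IN Cell. Cells: WT Tsc2-expressing Tsc2-/-, p53-/- MEFs exposed to compound for 24 hrs.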

The nature of assay [16]: Cytometry Cell-Based qHTS for Inhibitors of the mTORC1 Signaling Pathway in MEF cells (AID 2668).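 Further: Tsc2-/- p53-/- mouse embryonic fibroblasts stably re-expressing wild-type Tsc2; percent cells positive for phospho-rpS6 Ser235/236 relative to propidium iodide stain; series mostly up to about 38 µM.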 The method in brief: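 MEFs (Tsc2-/-, p53-/- stably expressing WT Tsc2) treated 24 h at 37 degree Celsius, fixed, stained with Alexa-488 anti-phospho-rpS6 Ser235/236 and propidium iodide; Acumen laser scanning. Reported as % positive cells, phospho-S6 normalized to PI.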
Assay [17] has as its target RecQ-like DNA helicase BLM (Homo sapiens) (UniProt P54132). Briefly: qHTS Validation Assay for Inhibitors of Bloom's syndrome helicase (BLM) (AID 2364). The method in brief:
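50 nM BLM preincubated 15 min at room temperature with compound in pH 8.0 Tris buffer containing 2.5 ug/ml poly(dI-dC); started with 200 nM TAMRA/BHQ-2 forked duplex and 2 mM ATP (final). Unwinding read as TAMRA fluorescence increase, two reads 2 h apart.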

The structures appear in SMILES notation. Results filed as inconclusive are left out. The source made the active and inactive calls. Unless noted, the call rests on the fitted dose curve; in most records, active means well fitted curve in the direction sought with a large enough effect; inconclusive means small, poorly fitted or top-dose-only effect, or another doubt; inactive means no such curve, though single readings can be large; an effect the other way counts as inactive or inconclusive.

Tumor susceptibility gene 101 protein (Homo sapiens), sequence (Q99816 whole entry, looked up, the tested form may be a part): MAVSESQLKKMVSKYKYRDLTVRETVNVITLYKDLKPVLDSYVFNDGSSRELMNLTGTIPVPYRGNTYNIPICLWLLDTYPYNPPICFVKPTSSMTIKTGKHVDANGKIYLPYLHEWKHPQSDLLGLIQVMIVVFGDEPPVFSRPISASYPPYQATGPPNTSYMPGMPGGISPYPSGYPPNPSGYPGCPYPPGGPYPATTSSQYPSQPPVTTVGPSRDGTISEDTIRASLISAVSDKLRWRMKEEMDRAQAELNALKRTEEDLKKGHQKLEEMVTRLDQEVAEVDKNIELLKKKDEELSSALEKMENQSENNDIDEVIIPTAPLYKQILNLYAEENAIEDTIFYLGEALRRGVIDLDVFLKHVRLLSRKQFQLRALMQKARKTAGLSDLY
Beta-2 adrenergic receptor (Homo sapiens), sequence (P07550 whole entry, looked up): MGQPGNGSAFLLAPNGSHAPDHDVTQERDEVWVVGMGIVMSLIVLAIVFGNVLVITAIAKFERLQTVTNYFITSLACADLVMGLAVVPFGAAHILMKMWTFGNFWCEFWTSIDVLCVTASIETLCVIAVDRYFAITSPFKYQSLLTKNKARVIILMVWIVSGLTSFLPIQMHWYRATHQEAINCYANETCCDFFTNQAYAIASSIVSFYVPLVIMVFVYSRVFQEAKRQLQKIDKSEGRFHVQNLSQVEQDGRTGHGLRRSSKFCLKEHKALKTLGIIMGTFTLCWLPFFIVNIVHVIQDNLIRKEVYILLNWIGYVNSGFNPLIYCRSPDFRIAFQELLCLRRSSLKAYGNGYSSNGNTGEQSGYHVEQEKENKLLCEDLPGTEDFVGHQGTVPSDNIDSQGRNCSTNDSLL
Ubiquitin carboxyl-terminal hydrolase 2 (Homo sapiens), sequence (O75604 whole entry, looked up): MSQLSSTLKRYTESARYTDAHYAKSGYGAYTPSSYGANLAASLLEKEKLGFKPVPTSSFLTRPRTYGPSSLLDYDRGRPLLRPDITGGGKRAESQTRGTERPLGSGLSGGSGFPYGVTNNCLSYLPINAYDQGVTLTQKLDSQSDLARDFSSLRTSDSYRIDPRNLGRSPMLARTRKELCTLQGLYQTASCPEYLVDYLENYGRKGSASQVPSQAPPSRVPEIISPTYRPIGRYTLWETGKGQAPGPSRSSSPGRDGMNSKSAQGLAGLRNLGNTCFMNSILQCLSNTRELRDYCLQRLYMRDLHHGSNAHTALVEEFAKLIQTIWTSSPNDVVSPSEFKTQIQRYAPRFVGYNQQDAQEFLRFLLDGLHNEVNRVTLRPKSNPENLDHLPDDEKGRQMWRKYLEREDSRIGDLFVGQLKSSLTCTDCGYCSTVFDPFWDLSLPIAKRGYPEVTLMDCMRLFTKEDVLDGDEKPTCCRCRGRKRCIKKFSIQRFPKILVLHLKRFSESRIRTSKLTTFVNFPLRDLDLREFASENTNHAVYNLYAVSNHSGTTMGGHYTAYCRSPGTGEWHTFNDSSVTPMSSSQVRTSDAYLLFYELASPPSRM
ATP-dependent DNA helicase Q1 (Homo sapiens), sequence (P46063 whole entry, looked up): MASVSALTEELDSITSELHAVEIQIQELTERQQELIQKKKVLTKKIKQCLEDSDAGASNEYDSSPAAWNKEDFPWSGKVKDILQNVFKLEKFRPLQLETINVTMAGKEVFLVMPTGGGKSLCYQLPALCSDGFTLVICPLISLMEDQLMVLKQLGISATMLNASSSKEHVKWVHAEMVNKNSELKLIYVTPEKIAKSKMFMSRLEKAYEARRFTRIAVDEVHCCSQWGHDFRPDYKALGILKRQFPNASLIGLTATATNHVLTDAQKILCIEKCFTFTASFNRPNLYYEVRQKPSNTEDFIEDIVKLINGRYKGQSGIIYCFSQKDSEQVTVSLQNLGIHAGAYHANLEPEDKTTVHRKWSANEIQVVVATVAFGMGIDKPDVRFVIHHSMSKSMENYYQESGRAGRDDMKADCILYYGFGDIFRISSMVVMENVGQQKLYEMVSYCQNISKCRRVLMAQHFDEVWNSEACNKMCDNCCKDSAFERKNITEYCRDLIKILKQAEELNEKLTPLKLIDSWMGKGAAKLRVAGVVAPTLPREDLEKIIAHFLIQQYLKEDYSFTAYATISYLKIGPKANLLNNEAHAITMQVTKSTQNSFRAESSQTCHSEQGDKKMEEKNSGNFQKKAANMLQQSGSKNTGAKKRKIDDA
DNA polymerase III PolC-type (Bacillus subtilis (strain 168)), sequence (P13267 whole entry, looked up): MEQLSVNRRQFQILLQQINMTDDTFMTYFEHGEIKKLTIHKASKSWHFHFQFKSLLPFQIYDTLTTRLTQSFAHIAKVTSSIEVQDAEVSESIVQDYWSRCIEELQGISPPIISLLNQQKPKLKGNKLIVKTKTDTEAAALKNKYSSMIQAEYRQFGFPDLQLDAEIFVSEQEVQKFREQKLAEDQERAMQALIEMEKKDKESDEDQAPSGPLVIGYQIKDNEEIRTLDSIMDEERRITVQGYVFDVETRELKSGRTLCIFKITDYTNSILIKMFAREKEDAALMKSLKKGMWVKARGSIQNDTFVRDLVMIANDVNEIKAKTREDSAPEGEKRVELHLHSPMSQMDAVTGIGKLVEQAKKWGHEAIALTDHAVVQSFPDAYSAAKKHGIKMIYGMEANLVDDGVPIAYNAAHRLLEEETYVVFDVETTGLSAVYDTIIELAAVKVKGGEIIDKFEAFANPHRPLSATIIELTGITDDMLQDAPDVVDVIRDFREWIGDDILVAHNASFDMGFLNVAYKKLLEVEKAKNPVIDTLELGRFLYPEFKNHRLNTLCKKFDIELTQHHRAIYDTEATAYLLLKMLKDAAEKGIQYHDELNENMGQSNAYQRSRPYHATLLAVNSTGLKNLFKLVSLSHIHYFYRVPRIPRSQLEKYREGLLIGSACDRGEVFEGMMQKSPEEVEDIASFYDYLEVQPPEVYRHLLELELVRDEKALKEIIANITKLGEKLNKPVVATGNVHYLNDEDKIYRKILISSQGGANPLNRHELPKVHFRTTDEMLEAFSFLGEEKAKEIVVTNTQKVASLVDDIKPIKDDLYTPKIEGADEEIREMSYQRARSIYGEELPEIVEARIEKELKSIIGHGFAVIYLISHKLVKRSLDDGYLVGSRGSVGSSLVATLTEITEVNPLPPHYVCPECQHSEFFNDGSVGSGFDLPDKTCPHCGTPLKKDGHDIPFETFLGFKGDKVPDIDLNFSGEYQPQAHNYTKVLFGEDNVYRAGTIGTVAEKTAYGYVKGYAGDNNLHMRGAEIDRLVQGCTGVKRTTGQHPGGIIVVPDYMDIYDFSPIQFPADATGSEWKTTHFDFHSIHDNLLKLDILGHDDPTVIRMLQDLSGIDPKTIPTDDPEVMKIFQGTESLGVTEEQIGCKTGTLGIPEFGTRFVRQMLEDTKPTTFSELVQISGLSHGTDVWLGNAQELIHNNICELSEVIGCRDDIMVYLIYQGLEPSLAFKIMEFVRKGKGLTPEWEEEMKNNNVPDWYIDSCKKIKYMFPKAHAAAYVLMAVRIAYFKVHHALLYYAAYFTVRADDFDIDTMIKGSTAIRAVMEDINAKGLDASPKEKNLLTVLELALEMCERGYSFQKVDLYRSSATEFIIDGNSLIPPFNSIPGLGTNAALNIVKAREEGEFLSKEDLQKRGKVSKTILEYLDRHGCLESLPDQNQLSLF
Ferritin light chain (Equus caballus), sequence (P02791 2-175 limits assumed): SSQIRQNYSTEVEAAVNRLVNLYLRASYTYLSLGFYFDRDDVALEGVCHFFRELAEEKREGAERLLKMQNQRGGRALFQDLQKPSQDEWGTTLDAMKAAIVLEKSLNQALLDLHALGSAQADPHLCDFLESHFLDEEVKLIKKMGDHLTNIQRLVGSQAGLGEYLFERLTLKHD

Take `CN1CCc2cc(O)c(O)cc2C(c2ccccc2)C1` (stereo not drawn): the Potency in assay [1] was 10 µM (active); in assay [2] it was 12.6 µM (active). Besides, the Potency entry in [3], in assay [4], in assay [6], in assay [7], in [8] and in assay [9] was “inactive” throughout. Besides, the result in assay [5], in assay [10], in assay [11] and in assay [12] was inactive.

Consider `CN(C)c1nc2c(Br)c(Br)c(Br)c(Br)c2[nH]1`, for which the Potency result in assay [13], in assay [4], in assay [6] and in assay [8] was “inactive” in each case. The molecule was called inactive in assay [5], in assay [10] and in [12].

`CCCCCCCCCCCCCCCC(=O)NCC(COP(=O)([O-])OCC[N+](C)(C)C)OCC` (stereo not drawn): the Potency result in assay [13], in assay [2], in assay [4], in assay [6], in assay [15] and in assay [16] was “inactive” each time. Besides, the Potency result in assay [8] and in [9] was “inactive” in each case. Besides, the outcome in assay [14], in assay [10], in [11] and in assay [12] was inactive.

Turning to `Fc1cccc(/C=N/N=C/c2cccc(F)c2)c1`, the Potency entry in assay [13], in assay [2], in [3], in assay [4], in [6] and in assay [15] was “inactive” throughout. Also, the Potency result in assay [16], in [7], in assay [8] and in [9] was “inactive” throughout. The molecule was called inactive in assay [5], in assay [10] and in assay [12].

For the molecule `CCCCCCCCCCCCCCCCCC(=O)NCC(COP(=O)([O-])OCC[N+](C)(C)C)OCC` (stereo not drawn), the Potency result in assay [13], in [2], in assay [4], in assay [6] and in [8] was “inactive” throughout. For the same molecule, the call in assay [14], in assay [5], in assay [10] and in assay [12] was inactive. Moreover, the Potency in assay [7] is 1.12 µM (active).

As for `NC(N)=NC(=O)c1nc(Cl)c(N2CCCCCC2)nc1N`, the figures for the Potency in [1] and in [2] were 2.82 µM (active) and 7.94 µM (active), respectively. Also, the Potency entry in [4], in [17], in assay [6], in assay [16], in assay [7] and in [8] was “inactive” throughout. Moreover, the Potency result in assay [9] was “inactive”. Further, the result in assay [10], in [11] and in assay [12] was inactive.

In the case of `NO`, the Potency result in [13], in [3], in assay [4], in assay [17], in [6] and in assay [15] was “inactive” in each case. The Potency result in assay [16], in assay [7], in [8] and in [9] was “inactive” each time. The molecule was called inactive in assay [14], in [5], in assay [10] and in [11].

As to `O=C(/C=C/c1ccc(O)cc1)c1ccc(O)cc1O`, the values for the Potency in assay [1] and in [2] were 10 µM (active) and 12.6 µM (active), respectively. Moreover, the Potency result in [3], in [4], in assay [6], in assay [15], in assay [8] and in [9] was “inactive” each time. The call in assay [5], in assay [10] and in [12] was inactive.

For the molecule `CN1CCc2cc(NC(=O)Nc3cccnc3)ccc21`, the Potency entry in [13], in [3], in [4], in [6], in [15] and in assay [16] was “inactive” in each case. In addition, the Potency entry in assay [7], in [8] and in [9] was “inactive” each time. In addition, the molecule was classed as inactive in assay [5], in assay [10] and in assay [12].

Consider `CC(C)(C)NCC(O)COc1nsnc1N1CCOCC1` (stereo not drawn), for which the Potency entry in assay [13], in [2], in [3], in assay [4] and in assay [7] was “inactive” in each case. Also, the outcome in assay [14] was inactive.

`CN1C2CCC1CC(OC(=O)C(O)c1ccccc1)C2` (stereo not drawn): the Potency entry in assay [13], in [2], in assay [3], in assay [4], in assay [6] and in [15] was “inactive” in each case. Also, the Potency entry in assay [16], in assay [7], in [8] and in assay [9] was “inactive” throughout. Further, the result in assay [14], in assay [5], in assay [10] and in assay [11] was inactive.
